About 79,000 compounds went through this panel and 15% of them were active in at least one assay; those are over-represented in the sample as a whole. Active and inactive are the calls of the source. Cut-off read from the data, not from the text of the source: active = growth inhibition above about 70%; inactive = the rest.
What was measured:
[1] = NCI Yeast Anticancer Drug Screen. Data for the rad50 strain (AID 155);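 note: 0% = growth of vehicle-only cultures of the same strain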; details: S. cerevisiae rad50 strain growth inhibition; at 50.0 µM; stronger effect = higher value
In short: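 Relative growth inhibition (compound vs vehicle) was measured in yeast with a defined repair-gene alteration.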

[2] = NCI Yeast Anticancer Drug Screen. Data for the mec2-1 strain (AID 157); details: S. cerevisiae mec2-1 strain, at 50.0 µM, stronger effect = higher value
In short: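 Yeast mec2-1 mutant treated with compound. Readout: growth inhibition vs vehicle controls.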

[3] = NCI Yeast Anticancer Drug Screen. Data for the sgs1 mgt1 strain (AID 161);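 note: 0% = growth of cultures given vehicle only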; details: S. cerevisiae sgs1 mgt1 strain, at 50.0 µM, stronger effect = higher value
In short: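 Inhibition of yeast growth, normalised to vehicle-treated controls, is reported for a strain bearing genetic alterations in DNA damage repair.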

[4] = NCI Yeast Anticancer Drug Screen. Data for the cln2 rad14 strain (AID 165);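 note: 0% = growth equal to vehicle treated cultures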; details: S. cerevisiae cln2 rad14 strain, at 50.0 µM, stronger effect = higher value
In short: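 cln2 rad14 yeast strain; compound exposure; growth inhibition read vs vehicle controls.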

[5] = NCI Yeast Anticancer Drug Screen. Data for the bub3 strain (AID 167); details: S. cerevisiae bub3 mutant strain, at 50.0 µM, stronger effect = higher value
In short: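 Screening used yeast with an engineered genetic alteration affecting cell cycle control. Compound-exposed cultures were compared with vehicle cultures, and reduced growth was taken as inhibition.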

[6] = NCI Yeast Anticancer Drug Screen. Data for the mlh1 rad18 strain (AID 175); details: S. cerevisiae mlh1 rad18 strain growth inhibition; at 50.0 µM; stronger effect = higher value
In short: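 Yeast w/ defined DNA-repair lesions; compound exposure; growth vs vehicle controls → % inhibition.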

Measured: growth inhibition

O=C1C2C3C=CC(O3)C2C(=O)N1CCN1CCCCC1 (configuration not stated)
inactive: [1] -0.75% | [2] -4.8% | [3] -0.65% | [4] 6.5% | [5] -2.15% | [6] -6.05%

CN(C)c1ccc(/C=C2/CC(=O)N(c3ccccc3)C2=O)cc1
inactive: [1] 16.3% | [2] 1.15% | [3] 25.1% | [4] -35.3% | [5] -0.9% | [6] 15.6%

CC(COCc1ccccc1)C1OC(C)(C)OC(C#N)C1C (configuration not stated)
inactive: [1] -1.05% | [2] -1.4% | [3] -4.8% | [4] -20.4% | [5] 11.7% | [6] 14.3%

CCc1cc(Cc2cc(Cl)c(NC(=O)C(=O)C3NC(=O)NC3=O)c(CC)c2)cc(Cl)c1NC(=O)C(=O)C1NC(=O)NC1=O (configuration not stated)
inactive: [1] 6.5% | [2] 5.2% | [3] 4.25% | [4] 15.9% | [5] 2.8% | [6] 8.65%

CCOC(=O)C(=[N+]=[N-])C(=O)CN1C(=O)C2CC(C)=C(C)CC2C1O (configuration not stated)
inactive: [1] -18.8% | [2] 1.15% | [3] -4.45% | [4] 1.85% | [5] -10.8% | [6] 16.9%

CC(=NNC(=S)Nc1ccc(C)cc1)c1cccc(C(C)=NNC(=S)Nc2ccc(C)cc2)n1
inactive: [1] 35.5% | [2] 14.1% | [3] 36.8% | [4] 17.4% | [5] 12.4% | [6] 23.8%

CC(=O)CC(=O)Nc1ccccc1C
inactive: [1] -5.2% | [2] 5.95% | [3] 2.4% | [4] -27.4% | [5] -11.2% | [6] -22.7%

COc1ccc2c(c1)CCc1nc(N)nc(N)c1-2
inactive: [1] -3.9% | [2] 4.1% | [3] -14.2% | [4] -40.5% | [5] -16.1% | [6] 11.8%

CC1(C)OC(=O)N=C1c1cccc(Cl)c1
inactive: [1] -12.3% | [2] -17.8% | [3] -15.9% | [4] -5.9% | [5] 4.25% | [6] -3.7%

COc1ccc2c(c1OC)C1NCCc3cc4c(cc3C1(OC)C2=O)OCO4 (configuration not stated)
inactive: [1] 21.9% | [2] 2.35% | [3] 0.85% | [4] 0.5% | [5] 2% | [6] 8.55%

OC(COc1ccc(Cl)cc1Cl)CN1CCCC1 (configuration not stated)
inactive: [1] 10.1% | [2] 11.8% | [3] 17.7% | [4] 5.05% | [5] -23.4% | [6] 18.1%

Cc1cc2c(cc1C)[n+](=O)c(C(=O)CC(=O)C(=O)Nc1ccccc1C)c(C)n2[O-]
inactive: [1] 37% | [2] 46.5% | [3] 3.8% | [4] 30.4% | [5] 47.3% | [6] 9.3%

C=C1CCC2(C)CCC3(C)C(CCC4C5(C)CCC(OC(C)=O)C(C)(C)C5CCC43C)C2C1C (configuration not stated)
inactive: [1] -4.05% | [2] -5.9% | [3] 4.6% | [4] 1.45% | [5] -5.15% | [6] 26.6%

CCOC(=O)c1[nH]c(COC(C)=O)c2c1CCCCCCCCCC2
inactive: [1] -6.1% | [2] -9.75% | [3] 6.05% | [4] 41.2% | [5] 5% | [6] -12.3%

CC(=O)Nc1ccc(S(=O)(=O)N/N=C\CC(C)C)cc1
inactive: [1] -19.4% | [2] -14.2% | [3] -26.2% | [4] -6.95% | [5] -46% | [6] -27.2%

COc1ccc(C(=O)c2ccc(OC)cc2OC)cc1
inactive: [1] -4.15% | [2] 1.7% | [3] 21.4% | [4] -23.1% | [5] 3.05% | [6] 1.3%

Cc1ccc(N2C(=O)c3ccccc3NC2(C)CCl)cc1 (configuration not stated)
inactive: [1] 4.55% | [2] -9.25% | [3] 10.9% | [4] -3.7% | [5] 33.1% | [6] 1.3%

CC(O)(c1ccccc1)C1CC1c1ccccc1 (configuration not stated)
inactive: [1] 29.9% | [2] -3.5% | [3] 20.8% | [4] -17.2% | [5] -12.5% | [6] 6.3%

COc1ccn(C2OC(=O)C(C)(C)C2=O)c(=O)n1 (configuration not stated)
inactive: [1] -0.4% | [2] -15.4% | [3] 0.55% | [4] -1.2% | [5] -9.4% | [6] -12.6%

COC(CCCl)c1ccccc1 (configuration not stated)
inactive: [1] 1.2% | [2] -21.2% | [3] -9.8% | [4] 8.25% | [5] -12.7% | [6] 6.9%

O=C(C[n+]1ccncc1)c1ccc2c(c1)CCCC2
inactive: [1] -8.7% | [2] 10.8% | [3] 14.7% | [4] -5.95% | [5] 46.1% | [6] 20.5%

CC(CS(C)(=O)=O)S(=O)(=O)Cc1ccccc1 (configuration not stated)
inactive: [1] -2.4% | [2] 6.05% | [3] 3.2% | [4] -28.8% | [5] 6.25% | [6] -0.45%

C1=C(CN2CCCCC2)Oc2ccccc2O1
inactive: [1] 25.3% | [2] 36.9% | [3] 42.5% | [4] 46% | [5] 21.3% | [6] 34.9%

CNC(=O)OC(COC)CN1CCN(c2ccccc2C)CC1 (configuration not stated)
inactive: [1] -25.8% | [2] -47.8% | [3] -10.6% | [4] -1.25% | [5] -8.3% | [6] -6.5%

CCCC(=O)OCCC(C)C
inactive: [1] 30.9% | [2] 10.3% | [3] 13.3% | [4] -29.9% | [5] -13.5% | [6] 22.4%

COc1ccc2c(c1)OC1c3ccccc3OCC21 (configuration not stated)
inactive: [1] 26.1% | [2] 11.6% | [3] 15.8% | [4] 12.3% | [5] 27.9% | [6] 30.2%

C/C(CC(=O)Nc1cc(Cl)c(Cl)cc1Cl)=N\NC(N)=O
inactive: [1] 28.8% | [2] 11.7% | [3] 1.55% | [4] 24.4% | [5] 30.3% | [6] 19.4%

CCc1ccc(/C(C#N)=C/c2ccc(N(C)CCC#N)cc2)cc1
inactive: [1] 10.8% | [2] 2.8% | [3] 18.8% | [4] 5% | [5] 16.9% | [6] -23.9%

CC(=O)NC1=C(N2CCC2C)C(=O)c2ccccc2C1=O (configuration not stated)
inactive: [1] -2.4% | [2] 0.8% | [3] 6.15% | [4] -4.4% | [5] -43.9% | [6] -11.4%

CCOC(=O)CNc1c(OCc2ccccc2)c(=O)c1=O
inactive: [1] -8.05% | [2] -10.8% | [3] -18.1% | [4] -3.65% | [5] -16.2% | [6] 5.8%

COc1ccc(C)cc1NC(=S)NC(=O)c1cccc2ccccc12
inactive: [1] -38.6% | [2] 12.9% | [3] 9.85% | [4] -61.1% | [5] 40% | [6] -1.55%

CCCCCCCCCCCCCCCC(=O)O (tested in a mixture with another compound)
inactive: [1] 7.65% | [2] -1.5% | [3] -18.2% | [4] 33.8% | [5] 12.1% | [6] -11.4%

O=C(/C=C/c1cccc(O)c1)c1ccccc1
inactive: [1] 29.4% | [2] 8.25% | [3] 38.4% | [4] 59.8% | [5] -5.6%
active: [6] 92%

OCCC(CO)Cc1ccc2c(c1)OCO2 (configuration not stated)
inactive: [1] -26.7% | [2] 2.75% | [3] 9.3% | [4] 10.4% | [5] -14.2% | [6] -36.3%

CCOC(=O)C(Cc1cccc2ccccc12)(NC(C)=O)C(=O)OCC
inactive: [1] -7.5% | [2] -4.55% | [3] -5.95% | [4] -31.9% | [5] 16.5% | [6] -14.8%

CCOC(CS(=O)(=O)CC(N)=O)OCC
inactive: [1] 6.3% | [2] 0.45% | [3] -3.75% | [4] -29.4% | [5] -11.8% | [6] 5.8%

COc1ccc(N(C(=O)Nc2ccc(Cl)c(Cl)c2)c2ccccc2)cc1
inactive: [1] -32.1% | [2] -28.4% | [3] -19.2% | [4] -1.45% | [5] 14.3% | [6] -10.4%

NC(=O)OCc1c(-c2ccccc2)nn(-c2ccccc2)c1COC(N)=O
inactive: [1] -26.2% | [2] -31% | [3] -18.5% | [4] -19.6% | [5] 1.05% | [6] -16.2%

CN(C(=O)C12C3C4C5C3C1(C(=O)O)C5C42)C(C)(C)C (configuration not stated)
inactive: [1] 35.4% | [2] 12.2% | [3] 0.85% | [4] 18.8% | [5] 28.1% | [6] 25.9%

O=C(CCCc1ccccc1)OCC(=O)c1ccc(-c2ccccc2)cc1
inactive: [1] 19.4% | [2] 6.45% | [3] 11.2% | [4] 3.45% | [5] 12.8% | [6] 14.6%

Cc1ccc(Cl)cc1N
inactive: [1] 11.8% | [2] 31.1% | [3] 8.25% | [4] -27% | [5] 0.85% | [6] 18.8%

CCOP(=O)(Cc1c(C)cc(Br)c2ccccc12)OCC
inactive: [1] -2.85% | [2] -13.8% | [3] -0.95% | [4] -32.2% | [5] 5.45% | [6] -9.35%

Source: PubChem BioAssay (NCI)
